Our source for the composite z-score values is PubChem BioAssay.

The target in the assay is Alpha-bungarotoxin (Bungarus multicinctus) (UniProt P60615). As to the kind of experiment: alpha-bungarotoxin binders on microarray, profiling panel, artefact control for SMM control protein annotation, biochemical, small-molecule microarray, Alexa647 label, 635/667 nm fluorescence (AID 1117). Particulars: alpha-BTX-A647 binding fluorescence, higher = more signal.
Alpha-bungarotoxin (Bungarus multicinctus), sequence (P60615 whole entry, looked up): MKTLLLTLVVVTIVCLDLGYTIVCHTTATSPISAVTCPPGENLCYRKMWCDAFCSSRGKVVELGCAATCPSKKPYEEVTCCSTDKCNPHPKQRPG
`Oc1ccc2cc[n+](Cc3cccc(OC(F)(F)F)c3)cc2c1` showed a composite z-score of 0.266.

The compound `CC1CC/C=C\[C@H]2OC34C=CCN(CCN5CCOCC5)C(=O)[C@H]3N(CCCCCO)C(=O)[C@@H]4C2C(=O)O1` (stereo partly specified) gave a composite z-score of -1.06.

`C=C(C(=O)CC[C@@H](OC(=O)c1cccnc1)c1ccc(CO)o1)C(C)C`: the composite z-score came out at 0.346.

For the compound `C=CCC(OC(C)=O)[C@@H]1[C@@H](N(Cc2cc3ccccc3o2)C(=O)c2cccc3ccccc23)c2cc(OCCCO)ccc2N1C(=O)Cc1ccc(OC)cc1` (stereo partly specified), the composite z-score was determined as 0.608.

The compound `C=CCN1C(=O)[C@]2(COC(c3ccc(OCCCO)cc3)=N2)Cc2ccccc21` had a composite z-score of 1.48.

Take `O=C(NCc1ccccc1)[C@@H]1c2ccccc2C(=O)N(C2CCCCC2)[C@H]1c1ccc(CO)cc1`: the composite z-score was -0.09.

As for `[N-]=[N+]=NCc1ccccc1C[C@@]1(C(=O)NCc2ccccc2)N=C(c2ccc(OCCCO)cc2)O[C@@H]1c1ccccc1CN=[N+]=[N-]`, the composite z-score amounted to 1.49.

`CCOC(=O)C=Cc1cccc(OC)c1O` came in with a composite z-score of 0.254.

As for `CN(C)CCCC[C@@H]1NC(=O)[C@H]2C[C@@H](C(=O)NCCCCCNC(=O)CS)[C@@H](c3ccc(O)cc3)N2C1=O`, the composite z-score was 0.808.

`COC(=O)[C@@]1(Cc2ccccc2)[C@H]2c3cc(C(=O)N(C)C)n(Cc4cc(F)c(F)c(F)c4)c3C[C@H]2CN1C(=O)c1ccccc1` returned a composite z-score of 0.517.

`C=C(C)[C@@H]1CC=C(C(O)C2C=CC3C(=O)N(Cc4ccccc4)C(=O)C3N2n2cnnc2)CC1` (stereo partly specified) showed a composite z-score of 0.291.

`O=C(NCCN1CCOCC1)[C@@H]1c2ccccc2C(=O)N(Cc2cc(F)cc(C(F)(F)F)c2)[C@H]1c1ccc(CO)cc1`: the composite z-score was -0.444.

Take `O=C1O[C@H](c2ccccc2)[C@H](c2ccccc2)N2[C@H]1[C@@H](C(=O)NC[C@H](O)c1ccccc1)[C@]1(C(=O)Nc3ccc(C#CC4(O)CCCCCC4)cc31)[C@H]2c1ccccc1OCCO`: the composite z-score is 0.837.

`C=C(/C(=C/C[C@@H](OC(=O)c1ccncc1)c1ccc(CO)o1)c1cc(C(=O)OC)ccc1OC)C(C)C` registered a composite z-score of 0.582.

The compound `COc1ccc([Si](C)(C)[C@@H]2[C@@H](CCO)O[C@]3(C(=O)N(Cc4ccccc4)c4ccc(N(C=O)c5ccccc5)cc43)[C@H]2C)cc1` yielded a composite z-score of -0.525.

For the compound `CCCCCCC#C[Si](O[C@H](c1ccccc1)c1cn([C@H](C)c2ccccc2)nn1)(C(C)C)C(C)C`, the composite z-score was -0.0777.

The compound `[N-]=[N+]=NCc1ccccc1[C@@H]1OC(c2ccc(OCCCO)cc2)=N[C@]1(Cc1ccccc1)C(=O)O` registered a composite z-score of 0.865.

Consider `CCCC[C@@H]1C[C@H]1[C@@H](NC(=O)c1ccccc1)c1ccc(-c2ccccc2)cc1`, for which the composite z-score came to 0.805.

`Cc1ccc(S[C@]2(C(=O)NCCN3CCOCC3)CC(=O)N(C3CCCCC3)[C@@H]2c2ccc(CO)cc2)cc1` displayed a composite z-score of 0.711.

Turning to `CC(C)NC(=O)[C@@]1(c2ccc([N+](=O)[O-])cc2)CC(=O)N(C(C)C)[C@@H]1c1ccc(CO)cc1`, the composite z-score was -0.125.

`C=CCN1Cc2ccccc2C[C@@]2(COC(c3ccc(OCCCO)cc3)=N2)C1=O`: the composite z-score was 0.34.

Consider `COCCn1c(C(=O)N2CCCC2)cc2c1C[C@H]1CN(C(=O)c3ccccc3)[C@@](Cc3ccc(OC)cc3)(C(=O)OC)[C@@H]21`, for which the composite z-score was determined as 0.626.

As to `C=C[C@@H](C)[C@@H](OC(=O)Nc1ccc(OC)cc1)c1ccc(O)c2ccccc12`, the composite z-score was -0.511.

Compound `COCCOC(=O)N1C(=O)[C@@]2(c3ccccc31)[C@H](C(=O)N1CCCCCCC1)[C@H]1C(=O)O[C@H](c3ccccc3)[C@H](c3ccccc3)N1[C@@H]2c1ccccc1OCCO` yielded a composite z-score of 2.36.

`COCCn1c(C(=O)N(C)C)cc2c1C[C@H]1CN(C(=O)c3ccccc3)[C@@](Cc3ccc(F)cc3)(C(=O)OC)[C@@H]21` yielded a composite z-score of 0.305.

For the compound `CC(C)N1C(=O)c2ccccc2[C@](C)(C(=O)NCCCN(C)C)[C@@H]1c1ccc(CO)cc1`, the composite z-score stood at 1.28.

For the compound `O=C1C2C=CC(C(O)c3ccc(-c4ccccc4)s3)N(Nc3ccccc3F)C2C(=O)N1c1ccccc1` (stereo unspecified), the composite z-score worked out at 1.21.

The compound `CN1C(=O)C2C(C1=O)C1C=C(c3ccc(CO)cc3)C2C(C2CC2)N1Cc1sc2ccccc2c1Cl` (stereo unspecified) showed a composite z-score of 2.87.

For `CO[C@H]1O[C@H](CO)[C@@H](OC(=O)Nc2ccc3c(c2)OCO3)[C@H](OC(=O)Nc2ccc3c(c2)OCO3)[C@H]1OC(=O)Nc1ccc2c(c1)OCO2`, the composite z-score turned out to be 0.477.

Take `C=CC[C@]1(C(=O)NCCN2CCOCC2)N=C(c2ccc(OCCCO)cc2)O[C@H]1c1ccccc1N=[N+]=[N-]`: the composite z-score came to 1.3.

Consider `C=CCNC(=O)[C@@H]1[C@H]2C(=O)O[C@H](c3ccccc3)[C@H](c3ccccc3)N2[C@H](c2ccccc2OCCO)[C@@]12C(=O)N(C(=O)OCCOC)c1ccc(C#CCC(C(=O)OC)C(=O)OC)cc12`, for which the composite z-score was found to be 3.06.
